This passage reports outcome and AC50 results from PubChem BioAssay (EPA / NIEHS).

Read-out in assay [1]: Interleukin-1 alpha (IL1a), IL1A (gene 3552)
Description: BSK_LPS_IL1a: BioMAP Diversity Plus: LPS Assay for Interleukin-1 alpha (IL1a) Biomarker Activity (AID 2283080). Particulars: primary human HUVEC with PBMC; actives raise or lower the signal. Put shortly: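 ELISA read-out of IL-1 alpha from a human primary vascular co-culture (endothelium plus PBMC) under LPS, sampled 24 hours post-dosing. Activity was fitted in both directions relative to DMSO controls.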

Read-out in assay [2]: Monocyte Chemoattractant Protein-1 (MCP1), CCL2 (gene 6347)
Description: BSK_LPS_MCP1: BioMAP Diversity Plus: LPS Assay for Monocyte Chemoattractant Protein-1 (MCP1) Biomarker Activity (AID 2283081). Particulars: primary human HUVEC with PBMC; actives raise or lower the signal. The procedure, abridged:
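Human endothelial–PBMC co-cultures were dosed with chemical, then LPS-driven MCP-1 levels were quantified by ELISA at 24 h. Activity in either direction was fitted versus DMSO negative control.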

Assay [3] in a line: BSK_LPS_PGE2: BioMAP Diversity Plus: LPS Assay for Prostaglandin E2 (PGE2) Biomarker Activity (AID 2283082). Particulars: primary human HUVEC with PBMC; actives raise or lower the signal. Put shortly:
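LPS-activated HUVEC/PBMC co-culture; cmpd dosed, 24 h; PGE2 by ELISA; bidirectional fit vs DMSO; SRB (0.1%, TCA-fixed, 560 nm) in parallel plates for overt cytotox.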

Read-out in assay [4]: Macrophage colony-stimulating factor (MCSF), CSF1 (gene 1435)
The assay can be described thus: BSK_LPS_MCSF: BioMAP Diversity Plus: LPS Assay for Macrophage colony-stimulating factor (MCSF) Biomarker Activity (AID 2283083). Particulars: primary human HUVEC with PBMC; actives raise or lower the signal. Put shortly: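 ELISA readout of M-CSF after 24 h compound exposure in a human endothelial/PBMC co-culture. Activity, in either direction, is fitted relative to DMSO vehicle.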

Read-out in assay [5]: Tissue Factor, F3 (gene 2152)
Description: BSK_LPS_TissueFactor: BioMAP Diversity Plus: LPS Assay for Tissue Factor Biomarker Activity (AID 2283084). To be noted: primary human HUVEC with PBMC; actives raise or lower the signal. Put shortly: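 ELISA signal for cell-surface Tissue Factor (CD142) was read 24 h after compound dosing of an LPS-stimulated human endothelial–PBMC primary co-culture. Gain or loss of signal was scored relative to DMSO.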

Read-out in assay [6]: Tumor necrosis factor (Homo sapiens) (UniProt P01375)
Description: BSK_LPS_TNFa: BioMAP Diversity Plus: LPS Assay for Tumour Necrosis Factor alpha (TNFa) Biomarker Activity (AID 2283085). To be noted: primary human HUVEC with PBMC; actives raise or lower the signal. Put shortly: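 Read-out is ELISA of TNFa in primary human endothelial cell–PBMC co-cultures at 24 h after compound. Activity in either direction was fitted against DMSO.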

Read-out in assay [7]: Vascular cell adhesion molecule 1 (VCAM1), VCAM1 (gene 7412)
Description: BSK_LPS_VCAM1: BioMAP Diversity Plus: LPS Assay for Vascular cell adhesion molecule 1 (VCAM1) Biomarker Activity (AID 2283086). To be noted: primary human HUVEC with PBMC; actives raise or lower the signal. The procedure, abridged: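 HUVEC + PBMC co-culture, LPS system; compound 24 h; VCAM-1 by ELISA; bidirectional fit vs DMSO control; parallel SRB (0.1%, TCA-fixed, 560 nm) for cytotoxicity.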

Read-out in another assay: CD38, CD38 (gene 952)
Description: BSK_SAg_CD38: BioMAP Diversity Plus: SAg Assay for CD38 Biomarker Activity (AID 2283087). Particulars: primary human HUVEC with PBMC; actives raise or lower the signal. The procedure, abridged:
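Human HUVEC plus PBMC co-culture stimulated with superantigen; CD38 measured by ELISA 24 h after chemical dosing. Fluorescence read-out, bidirectional fit against DMSO; cytotoxicity tracked in parallel by SRB and Alamar Blue.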

Read-out in another assay: CD40, CD40 (gene 958)
The assay can be described thus: BSK_SAg_CD40: BioMAP Diversity Plus: SAg Assay for CD40 Biomarker Activity (AID 2283088). To be noted: primary human HUVEC with PBMC; actives raise or lower the signal. The procedure, abridged: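 Compounds were dosed onto a human primary endothelial–PBMC co-culture, and after 24 h CD40 was quantified by ELISA using a fluorescence signal. Activity in either direction was fitted relative to DMSO.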

Read-out in another assay: CD69, CD69 (gene 969)
The assay can be described thus: BSK_SAg_CD69: BioMAP Diversity Plus: SAg Assay for CD69 Biomarker Activity (AID 2283089).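 On AC50: cell surface CD69 protein quantified by ELISA with fluorescence detection.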 To be noted: primary human HUVEC with PBMC; actives raise or lower the signal. Put shortly:
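Primary human vascular co-culture (umbilical vein endothelium with peripheral blood mononuclear cells) exposed to test chemical for 24 h. CD69 levels quantified by fluorescence ELISA; DMSO served as negative control for bidirectional fitting.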

Read-out in assay [8]: Monocyte Chemoattractant Protein-1 (MCP1), CCL2 (gene 6347)
The assay can be described thus: BSK_SAg_MCP1: BioMAP Diversity Plus: SAg Assay for Monocyte Chemoattractant Protein-1 (MCP1) Biomarker Activity (AID 2283090). Particulars: primary human HUVEC with PBMC; actives raise or lower the signal. Put shortly:
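MCP-1 levels in the endothelial–PBMC SAg co-culture were quantified by ELISA at 24 h post-dosing; both increases and decreases versus DMSO scored. Cytotoxicity monitored by SRB total protein in parallel cultures.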

Read-out in assay [9]: E-selectin (Homo sapiens) (UniProt P16581)
Description: BSK_SAg_Eselectin: BioMAP Diversity Plus: SAg Assay for Eselectin Biomarker Activity (AID 2283091). To be noted: primary human HUVEC with PBMC; actives raise or lower the signal. The procedure, abridged: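 Co-culture: HUVEC + PBMC. Dose compound; 24 h. ELISA for E-selectin. Bidirectional fit vs DMSO.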

Read-out in assay [10]: Monokine induced gamma interferon (MIG), CXCL9 (gene 4283)
The assay can be described thus: BSK_SAg_MIG: BioMAP Diversity Plus: SAg Assay for Monokine induced gamma interferon (MIG) Biomarker Activity (AID 2283092). To be noted: primary human HUVEC with PBMC; actives raise or lower the signal. Put shortly:
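Endothelial cells and PBMC were co-cultured, exposed to test chemicals, and sampled 24 h later. MIG was measured by ELISA, and responses were fitted in both directions relative to DMSO.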

Assay [11] can be described thus: BSK_SAg_PBMCCytotoxicity: PBMC Cytotoxicity Assessment in the BioMAP Diversity Plus: SAg Assay (AID 2283093).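 Further: PBMC viability measured as Alamar Blue reduction fluorescence at 546/580 nm; fitted both ways against DMSO so a hit may be loss or gain of signal.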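 On AC50: PBMC superantigen activated with SEB plus TSST-1 one hour after compound addition.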 To be noted: primary human HUVEC with PBMC. The procedure, abridged:
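HUVEC/PBMC co-culture; PBMC exposed to chemical 1 h before SEB and TSST-1 activation (20 ng/mL each), incubated 90 h, then Alamar Blue 6 h, fluorescence 546/580 nm. Bidirectional fit versus DMSO baseline.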

Read-out in assay [12]: Interleukin-8 (IL8), CXCL8 (gene 3576)
The assay can be described thus: BSK_SAg_IL8: BioMAP Diversity Plus: SAg Assay for Interleukin-8 (IL8) Biomarker Activity (AID 2283094). Particulars: primary human HUVEC with PBMC; actives raise or lower the signal. The procedure, abridged: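 ELISA read-out of IL-8 in a primary human vascular co-culture (umbilical vein endothelium plus PBMC), taken 24 h after compound addition. Values derive from bidirectional fits against DMSO negative controls.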

The nature of assay [13]: BSK_SAg_Proliferation: Cell Proliferation Assessment in the BioMAP Diversity Plus: SAg Assay (AID 2283095).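 Further: relative cell number as total protein by SRB absorbance in sub-confluent culture.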 To be noted: primary human HUVEC with PBMC. Put shortly: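 Cells (endothelium plus PBMC, human primary) were dosed with chemical, cultured 96 h, fixed in 10% TCA and stained with 0.1% SRB. Absorbance at 560 nm gave relative protein, fitted bidirectionally relative to DMSO.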

Assay [14] can be described thus: BSK_SAg_SRB: Viability Assessment in the BioMAP Diversity Plus: SAg Assay (AID 2283096).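 Further: cells read one day after compound addition; hits may be either gain or loss of signal compared with DMSO.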 Particulars: primary human HUVEC with PBMC. Put shortly:
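Human umbilical vein endothelial cells co-cultured with PBMC, read 24 h after compound dosing. Total protein measured by sulforhodamine B staining (0.1% SRB after 10% TCA fixation, absorbance 560 nm); bidirectional fit versus DMSO baseline.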

As a reminder, the AC50 is the concentration giving half of the maximal activity seen.

Several values for one entry are separate records, joined by “and”; a condition that tells them apart may be missing. Equal entries are not always repeated. More than one record can exist for a structure, and the calls need not agree. Activity calls are given as the source filed them. How the source made its calls: active means hit-call score of the fitted dose curve at least 0.9, where 1 is the maximum; inactive means score below 0.9.

Sequence of Tumor necrosis factor (Homo sapiens) (P01375 whole entry, looked up): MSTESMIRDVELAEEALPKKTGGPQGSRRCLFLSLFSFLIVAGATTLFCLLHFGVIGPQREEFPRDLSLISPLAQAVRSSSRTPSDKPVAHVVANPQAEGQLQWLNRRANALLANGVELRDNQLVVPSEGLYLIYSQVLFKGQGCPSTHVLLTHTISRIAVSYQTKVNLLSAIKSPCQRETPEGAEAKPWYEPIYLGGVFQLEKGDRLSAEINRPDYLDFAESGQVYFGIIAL
Sequence of E-selectin (Homo sapiens) (P16581 whole entry, looked up): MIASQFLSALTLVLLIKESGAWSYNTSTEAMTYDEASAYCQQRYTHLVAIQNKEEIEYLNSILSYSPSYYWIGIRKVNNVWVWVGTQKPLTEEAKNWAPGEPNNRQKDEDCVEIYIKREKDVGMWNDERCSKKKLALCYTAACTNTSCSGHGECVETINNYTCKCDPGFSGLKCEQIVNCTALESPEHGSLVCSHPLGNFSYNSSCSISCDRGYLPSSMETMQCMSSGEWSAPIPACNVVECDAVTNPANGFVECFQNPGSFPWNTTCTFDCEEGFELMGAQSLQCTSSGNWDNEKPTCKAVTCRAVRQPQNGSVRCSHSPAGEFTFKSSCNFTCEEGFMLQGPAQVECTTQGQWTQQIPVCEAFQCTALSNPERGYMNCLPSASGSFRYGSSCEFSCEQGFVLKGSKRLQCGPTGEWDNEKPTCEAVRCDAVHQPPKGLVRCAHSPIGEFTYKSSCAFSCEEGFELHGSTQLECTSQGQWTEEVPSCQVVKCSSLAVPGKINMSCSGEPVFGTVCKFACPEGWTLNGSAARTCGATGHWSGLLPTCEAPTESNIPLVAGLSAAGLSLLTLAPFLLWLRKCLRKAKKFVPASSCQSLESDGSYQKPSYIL

As for `O=C(O)C(F)(OC(F)(F)C(F)(OC(F)(F)C(F)(OC(F)(F)C(F)(F)C(F)(F)F)C(F)(F)F)C(F)(F)F)C(F)(F)F` (stereo not given), the outcome in [1], in assay [2], in assay [3], in assay [4], in [5] and in assay [6] was inactive. Besides, the outcome is “inactive” in [7]; “inactive” with CD38, CD38 (gene 952); “inactive” with CD40, CD40 (gene 958); “inactive” with CD69, CD69 (gene 969); “inactive” in assay [8]; “inactive” in [9]. Further, the result in [10], in assay [11], in assay [12], in assay [13] and in [14] was inactive.

In the case of `O=C(CC(=O)C(F)(F)C(F)(F)F)C(F)(F)F`, the outcome in [1], in [2], in assay [3], in assay [4], in assay [5] and in assay [6] was inactive. Also, the outcome in [7] is “inactive”; with CD38, CD38 (gene 952) it was “inactive”; with CD40, CD40 (gene 958), “inactive”; in the assay with CD69, CD69 (gene 969), “inactive”; in [8], “inactive”; in assay [9], “inactive”. Further, the outcome in [10], in [11], in assay [12], in [13] and in [14] was inactive.

Turning to `FC(F)(F)C(F)(F)C(F)(F)C(F)(F)C(F)(F)CCI`, the outcome in assay [1], in assay [2], in assay [3], in assay [4], in assay [5] and in assay [6] was inactive. Further, the outcome in assay [7] is “inactive”; with CD38, CD38 (gene 952), “inactive”; with CD40, CD40 (gene 958), “inactive”; with CD69, CD69 (gene 969), “inactive”; in assay [8], “inactive”; in assay [9], “inactive”. In addition, the outcome in [10], in assay [11], in assay [12], in [13] and in [14] was inactive. In addition, in assay [13], the half-maximal activity concentration (AC50) was 44 µM (active).

In the case of `FC(F)(F)C(F)(F)C(F)(F)C(F)(F)C(F)(F)C(F)(F)C(F)(F)I`, the outcome in assay [1], in assay [2], in [3], in [4], in assay [5] and in assay [6] was inactive. Also, the outcome is “inactive” in assay [7]; “inactive” with CD38, CD38 (gene 952); “inactive” in the assay with CD40, CD40 (gene 958); “inactive” with CD69, CD69 (gene 969); “inactive” in assay [8]; “inactive” in [9]. Besides, the outcome in assay [10], in [11], in assay [12], in [13] and in [14] was inactive.

Consider `FC(F)(I)C(F)(F)C(F)(F)C(F)(F)I`, for which the outcome in assay [1], in assay [2], in assay [3], in assay [4], in assay [5] and in [6] was inactive. The outcome in assay [7] was “inactive”; with CD38, CD38 (gene 952) it was “inactive”; in the assay with CD40, CD40 (gene 958), “inactive”; with CD69, CD69 (gene 969) it was “inactive”; in assay [8], “inactive”; in assay [9], “inactive”. In addition, the outcome in assay [10], in assay [11], in assay [12] and in [14] was inactive. In addition, the AC50 with CD69, CD69 (gene 969) is 46.7 µM (active); in assay [9], 44.1 µM (active); in [11] it was 46.9 µM (active) and 50.1 µM (active); in [12], 30 µM (active); in [13], 54.2 µM (active) and 54.1 µM (active) and 46.5 µM (active).
